Compounds with a hit are over-represented: about 4.9% of the library has one in this group of screens.
tim10-1 inh: growth inhibitors of tim10-1 mutant yeast; 330,000 tested, 2.2% active; S. cerevisiae tim10-1 ts strain growth, BacTiter-Glo, 24 h; inhibition, % at 20 µM;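 active means inhibition of at least 40%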;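 further: mutant grown at 25 °C; 0% = DMSO wells with yeast and 100% = wells holding no yeast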
NLRP3 yeast inh: inhibitors of NALP3 inflammasome in yeast; Yeast reconstituted NLRP3/ASC/caspase-1, beta-gal luminescence, 24 h; 330,000 tested, 0.39% active; inhibition, % at 10 µM;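 active means inhibition of 50% or more; inactive means inhibition below 50%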;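 further: plate controls were induced DMSO wells for no effect and uninduced yeast grown without galactose for full effect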
NALP1 yeast inh: blocks the NALP1 inflammasome reconstituted in yeast; inhibition, % at 10 µM; 280,000 tested, 0.61% active; S. cerevisiae NALP1/ASC/caspase-1 growth, X-gal OD620, 72 h; AID 2071; in the data active means inhibition mostly above about 24%, no sharp cut-off; inactive means mostly below about 32%
tim23-1 inh: tim23-1 yeast growth inhibition; S. cerevisiae tim23-1 growth, BacTiter-Glo luminescence, 24 h; inhibition, % at 20 µM; 330,000 tested, 1.3% active;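 active means growth inhibition of the mutant yeast at or above 50%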;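 further: temperature-sensitive mutant grown at 25 °C; plate controls were DMSO-treated mutant yeast for no effect and medium wells lacking yeast for full effect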
SKKanGAS inh: blocks kanamycin growth of S. pyogenes SKKanGAS strain; BacTiter-Glo, 6 h; inhibition, % at 7.5 µM; 300,000 tested, 1.3% active;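 active means mean replicate score, as percent of positive control median, at least 50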;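 further: strain carries kanamycin resistance gene driven by streptokinase promoter and grows in 40 µg/ml kanamycin; loss of luminescence reflects streptokinase promoter inhibition or plain growth inhibition; 0% = median of DMSO wells and 100% = positive control at its reference dose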
TIM10 inh: TIM10 yeast growth inhibition. S. cerevisiae TIM10 strain growth, BacTiter-Glo luminescence, 24 h. inhibition, % at 10 µM. 330,000 tested, 1.4% active. AID 463195;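 active means inhibition of 40% or more at the single tested concentration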;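 further: wild-type TIM10 isogenic control strain grown at permissive 25 °C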
Numbers without * were called inactive.

Results for Cc1ccc(NC(=O)C2CCCN2C(=O)NC2CCCCC2)cc1 (stereo unspecified) ?
tim10-1 inh: 9; NLRP3 yeast inh: 21; NALP1 yeast inh: 25*; tim23-1 inh: 0; SKKanGAS inh: 3; TIM10 inh: -1

What do the screens show for `CN(C)c1ccc(N=Cc2nc(-c3ccccc3)oc2OC(=O)c2cccc(Br)c2)cc1`?
tim10-1 inh: 12; NLRP3 yeast inh: 40; NALP1 yeast inh: 34; tim23-1 inh: 17; SKKanGAS inh: 9; TIM10 inh: 5

Results for COc1ccc(-c2oc3c4c(cc(OC)c3c(=O)c2CC=C(C)C)OC(C)(C)C=C4)c(OC)c1 ?
tim10-1 inh: 17; NLRP3 yeast inh: -1; tim23-1 inh: 19; SKKanGAS inh: 40; TIM10 inh: 10

How did COc1ccc(CN2C(=O)c3ccccc3C(/C=N\OCc3ccc(C)cc3)C2=O)cc1 (stereo unspecified) do in these assays?
tim10-1 inh: 11; NLRP3 yeast inh: 21; NALP1 yeast inh: -8; tim23-1 inh: 34; SKKanGAS inh: 106*; TIM10 inh: 16

Results for CC(C)c1nnc(NC(=O)COc2ccc3c(c2)OCO3)s1 ?
tim10-1 inh: -16; NLRP3 yeast inh: 16; NALP1 yeast inh: 30*; tim23-1 inh: 9; SKKanGAS inh: -7; TIM10 inh: 3

How did Cc1ccc(OCC(=O)NNC(=S)NC(=O)c2cccs2)c(C)c1 do in these assays?
tim10-1 inh: -7; NLRP3 yeast inh: 35; NALP1 yeast inh: -12; tim23-1 inh: -43; SKKanGAS inh: 87*; TIM10 inh: -12

Results for N=C1SC(c2ccccc2)C(=O)N1c1ncc(Cc2ccccc2)s1 (stereo unspecified) ?
tim10-1 inh: 33; NLRP3 yeast inh: 9; NALP1 yeast inh: 9; tim23-1 inh: -7; SKKanGAS inh: 97*; TIM10 inh: 15

What do the screens show for `Cc1ccc(/C=C2/NC(=O)N(c3ccccc3)C2=O)o1`?
tim10-1 inh: 7; NLRP3 yeast inh: 2; NALP1 yeast inh: 0; tim23-1 inh: 14; SKKanGAS inh: 5; TIM10 inh: -5

Results for CCc1nnc(NC(=O)c2ccc(S(=O)(=O)N(C)c3ccccc3)cc2)o1 ?
tim10-1 inh: 11; NLRP3 yeast inh: -5; NALP1 yeast inh: 28; tim23-1 inh: 7; SKKanGAS inh: 52*; TIM10 inh: 16

How did Cc1nc(C)n(C(C)CNC(=O)c2ccco2)n1 (stereo unspecified) do in these assays?
tim10-1 inh: -14; NLRP3 yeast inh: 6; NALP1 yeast inh: 2; tim23-1 inh: -1; SKKanGAS inh: -7; TIM10 inh: 3

How did CC(=O)Nc1nc(NC(=O)/C=C/c2ccccc2)n(-c2ccccc2)n1 do in these assays?
tim10-1 inh: -12; NLRP3 yeast inh: 1; NALP1 yeast inh: 18; tim23-1 inh: -5; SKKanGAS inh: 97*; TIM10 inh: -1

How did OCc1cn(-c2ccccc2)nc1-c1ccc2c(c1)OCCO2 do in these assays?
tim10-1 inh: 22; NLRP3 yeast inh: 23; NALP1 yeast inh: 9; tim23-1 inh: -14; SKKanGAS inh: -9; TIM10 inh: 2

What do the screens show for `CC(C)C(=O)c1cn(CC(=O)O)c2ccccc12`?
tim10-1 inh: -8; NLRP3 yeast inh: -3; NALP1 yeast inh: 26*; tim23-1 inh: 5; SKKanGAS inh: -9; TIM10 inh: 4

Results for CNC[C@H](Cc1ccccc1)NC[C@@H](Cc1cccc2ccccc12)NCCc1ccc(C)cc1 ?
tim10-1 inh: -12; NLRP3 yeast inh: 23; NALP1 yeast inh: 19; tim23-1 inh: 11; SKKanGAS inh: 94*; TIM10 inh: 12

Results for CCCn1c(=O)c(C(=O)NCc2ccccc2)c(O)c2ccccc21 ?
tim10-1 inh: -19; NLRP3 yeast inh: 7; NALP1 yeast inh: -7; tim23-1 inh: 1; SKKanGAS inh: 13; TIM10 inh: 4

Results for Cc1cccc2[nH]c3c(N4CC=C(c5ccc(F)cc5)CC4)ncnc3c12 ?
tim10-1 inh: 5; NLRP3 yeast inh: 6; NALP1 yeast inh: 8; tim23-1 inh: 43; SKKanGAS inh: 82*; TIM10 inh: 30

Results for CC(=O)c1ccc(Nc2nc(=O)c3cccnc3s2)cc1 ?
tim10-1 inh: 5; NLRP3 yeast inh: 13; NALP1 yeast inh: 11; tim23-1 inh: -10; SKKanGAS inh: -2; TIM10 inh: -2

How did O=C(NC(=S)NC1CCCc2ccccc21)c1ccc(F)cc1 (stereo unspecified) do in these assays?
tim10-1 inh: 35; NLRP3 yeast inh: -21; NALP1 yeast inh: -21; tim23-1 inh: 37; SKKanGAS inh: 40; TIM10 inh: 18

Results for COc1ccc(OCC(=O)NNC(=S)NC(=O)C2CCCCC2)cc1 ?
tim10-1 inh: 19; NLRP3 yeast inh: 27; NALP1 yeast inh: 11; tim23-1 inh: 18; SKKanGAS inh: 64*; TIM10 inh: -22

Results for O=C(N/N=C/c1ccc(C(=O)O)cc1)C(=O)N1CCCCCC1 ?
tim10-1 inh: -18; NLRP3 yeast inh: 19; NALP1 yeast inh: 13; tim23-1 inh: 3; SKKanGAS inh: 4; TIM10 inh: -5

How did CCOC(=O)c1nn(-c2cccc(OC)c2)c2nc(Nc3ccccc3)cc(=O)n12 do in these assays?
tim10-1 inh: 19; NLRP3 yeast inh: 10; NALP1 yeast inh: 40; tim23-1 inh: 24; SKKanGAS inh: 62*; TIM10 inh: 25

How did O=C1C=C(N2CCCCC2)c2ccccc2C1=O do in these assays?
tim10-1 inh: 21; NLRP3 yeast inh: 7; tim23-1 inh: 12; SKKanGAS inh: 82*; TIM10 inh: 36

How did Cc1ccccc1C(=O)Nc1nnc(-c2ccc(F)cc2)o1 do in these assays?
tim10-1 inh: 5; NLRP3 yeast inh: 15; NALP1 yeast inh: -4; tim23-1 inh: -9; SKKanGAS inh: 61*; TIM10 inh: 14

How did Cc1ccc(S(=O)(=O)N(C)CCCC(=O)N2CCCCC2)cc1 do in these assays?
tim10-1 inh: -3; NLRP3 yeast inh: 22; NALP1 yeast inh: -17; tim23-1 inh: -3; SKKanGAS inh: 1; TIM10 inh: -8

What do the screens show for `CCCCCOc1ccc(Br)cc1/C(C)=N/NC1=NCCN1`?
tim10-1 inh: 27; NLRP3 yeast inh: 34; NALP1 yeast inh: 83*; tim23-1 inh: 18; SKKanGAS inh: 3; TIM10 inh: 26

What do the screens show for `Cc1c(C(=O)NC2CCCCC2C)oc2ccccc12` (stereo unspecified)?
tim10-1 inh: 34; NLRP3 yeast inh: 12; NALP1 yeast inh: 1; tim23-1 inh: 45; SKKanGAS inh: 3; TIM10 inh: 28

What do the screens show for `Cc1ccc(-c2csc(Cc3nc(-c4ccc5c(c4)CCC(=O)N5)cs3)n2)cc1`?
tim10-1 inh: -11; NLRP3 yeast inh: 21; NALP1 yeast inh: 16; tim23-1 inh: -2; SKKanGAS inh: 71*; TIM10 inh: -3
